SW480 rereplic: A quantitative high throughput screen for small molecules that induce DNA re-replication in SW480 colon adenocarcinoma cells; SW480 DNA re-replication, Hoechst DNA content imaging, 48 h; Potency, µM (series often up to 46.1 µM), for inactives: at the highest dose re-replication activation, most hits filed as activators; 1.8% of 340,000 active; AID 624297, 2012; further: potency means the concentration at half of the fitted maximal effect; % of control where 0% means no effect; nearly all actives have a fitted effect of over 55% in size
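DNA re-replication was detected as more nuclei of elevated Hoechst intensity after 48 hr exposure to compound (23 nL pinned per well of 250 cells).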
MCF10A rerep: A quantitative high throughput screen for small molecules that induce DNA re-replication in MCF 10a normal breast cells; MCF 10A DNA re-replication, Hoechst nuclear intensity, 48 h; 2.9% of 350,000 active; AID 624296, 2012; Potency, µM (series often up to 46.1 µM), for the others: at the top dose activity, positive = re-replication, usual class: activators; further: potency means the concentration at half of the fitted maximal effect; % of control where 0% means no effect; nearly all actives have a fitted effect of over 50% in size
TDP1 cell noCPT: qHTS for Inhibitors of human tyrosyl-DNA phosphodiesterase 1 (TDP1): qHTS in cells in absence of CPT; DT40 Tdp1-/- hTDP1 cells, no CPT, ATP luminescence, 48 h; Potency, µM (doses to about 46.2 µM), without a hit: at the top dose activity change, negative = growth inhibition, most hits filed as inhibitors; 15% of 420,000 active; further: potency means the concentration at half of the fitted maximal effect; on the % scale 0 is the no-effect control and ±100 the full control effect; nearly all actives have a fitted effect of over 55% in size
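Growth of hTDP1-complemented DT40 Tdp1-knockout cells is measured by ATP luminescence after at least 48 hr compound exposure at 37 °C, with DMSO substituting for the 20 nM CPT used in the parallel screen.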
IL-1B inflam inh: qHTS for Inhibitors of Inflammasome Signaling: IL-1-beta AlphaLISA Primary Screen; THP-1 LPS/ATP IL-1B secretion, AlphaLISA, 16 h; active compounds read low; activity change, % at 57.5 µM; 4.7% of 360,000 active; in the data active means activity change below about -50%; inconclusive means mostly about -30% to -49%; further: on the % scale 0 is the no-effect control and ±100 the full control effect
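THP-1 cells pretreated 1 hr with compounds (up to 57.5 uM final), then stimulated with LPS (250 ng/mL final) plus ATP (1.25 mM final); secreted IL-1B measured by AlphaLISA after 16 hr, decreased signal indicating inhibition.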
DT40 TDP1 CPT: qHTS for Inhibitors of human tyrosyl-DNA phosphodiesterase 1 (TDP1): qHTS in cells in presence of CPT; chicken DT40 Tdp1-/-;hTDP1 cells + 20 nM CPT, ATP luminescence, 48 h; Potency, µM (highest dose often 46.2 µM), for inactives: top-dose activity change, negative = growth inhibition, actives largely listed as inhibitors; 12% of 420,000 active; AID 686979, 2013; further: potency means the concentration at half of the fitted maximal effect; on the % scale 0 is the no-effect control and ±100 the full control effect; nearly all actives have a fitted effect of over 55% in size
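Chicken DT40 Tdp1-/- cells complemented with human TDP1, 400 cells/well, exposed to compounds plus 20 nM camptothecin for at least 48 h at 37 C; viability read as ATP content by CellTiter-Glo luminescence.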
BCR signal inh: qHTS Assay to Find Inhibitors of Chronic Active B-Cell Receptor Signaling. ABC-DLBCL IkBa-CBG/CBR reporter, luminescence ratio, 4 h. Potency, µM (highest dose often 46.1 µM), inactives show top-dose activity change, negative = inhibition, most hits filed as inhibitors. 0.05% of 340,000 active; active means well fitted inhibition curve with a large enough effect in the signal ratio, with a control signal flat, not every such curve was filed as active; inconclusive means small, poorly fitted or top-dose-only effect, or effect the other way, or a change in a side signal; the % refers to the signal ratio;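 further: potency means the concentration at half of the fitted maximal effect; plate controls were basal doxycycline-induced cells for no effect and cells given 10 µM MG132 for full effect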
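Cell line TMD8 (human ABC DLBCL), stably expressing tet-inducible CBG68-IkBa fusion and CBR; IMDM/0.5% FBS; cpd up to 46 uM; dox induction, 4 h, 37C/5% CO2; dual luminescence; green/red ratio; MG132 control.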
An asterisk follows results filed as active; ? = inconclusive; / = no result given; ! = a repeat was not active; [ ] = another dose, or the depositor's remark. A selection: hits, their analogues and other compounds. The true share with any hit is near 19%. Unless noted, the call rests on the fitted dose curve; in most records, active means well fitted curve in the direction sought with a large enough effect; inconclusive means small, poorly fitted or top-dose-only effect, or another doubt; inactive means no such curve, though single readings can be large; an effect the other way counts as inactive or inconclusive.

SMILES	SW480 rereplic	MCF10A rerep	TDP1 cell noCPT	IL-1B inflam inh	DT40 TDP1 CPT	BCR signal inh
COCCNC(=O)CN1C(=O)/C(=C/c2ccccc2)Oc2ccc(C(C)(C)C)cc21	15.3%	?	?	-52.9*	?	-1.0%
COc1ccc(-c2noc(CNC(=O)COc3cccc(C)c3C)n2)cc1	/	/	20.6µM*	/	?	/
COc1cccc(/C=N/NC(=O)c2c(-c3ccccc3)noc2C)c1O	?	?	4.61µM*	116.4	4.11µM*	-41.1%
COc1ccc(-c2cccc(NC(=O)c3cccs3)c2)nn1	0.7%	13.2%	?	8.3	?	-15.9%
CCOc1ccccc1C(=O)Oc1c(Sc2ccccc2)c(C)nn1C(C)(C)C	/	/	-4.9%	/	-18.9%	/
CCC(Oc1nc2ccccc2nc1-c1ccccc1NC(C)=O)C(=O)c1ccccc1 (stereo not drawn)	6.1%	14.8%	?	-12.0	?	-1.0%
N#CC1C(C#N)N2CCCN2C1c1ccc(Cl)cc1 (stereo not drawn)	?	4.4%	7.31µM*	20.1	8.2µM*	-1.8%
Cn1ccc2c(OCC(=O)NCc3ccccc3Cl)cccc2c1=O	/	/	18.4µM*	/	?	?
COc1cc(-c2nn3c(-c4cccnc4)nnc3s2)cc(OC)c1OC	-5.4%	-1.2%	?	29.1	?	9.2%
CCN(CC)S(=O)(=O)c1ccc(OC(C)C)c(NC(=O)C2=COCCO2)c1	1.8%	7.1%	?	5.3	?	0.0%
O=C1NC[C@@H](CCCCN2C[C@H](Cc3ccc(O)cc3)N(CCc3ccccc3)C(=O)C2=O)N(CC2CCCCC2)C1=O	/	/	1.4%	-6.9	-0.8%	/
Cc1c(NC(=O)COc2c(F)c(F)c(F)c(F)c2F)c(=O)n(-c2ccccc2)n1C	-3.4%	9.0%	-11.3%	-8.5	-7.1%	2.6%
COc1ccccc1N(CC(=O)N1CCCC1)S(=O)(=O)c1cc([N+](=O)[O-])ccc1Cl	-18.0%	4.7%	?	-26.3	16.4µM*	-5.6%
Cc1cccc(-n2c(O)c(C=NC3CCS(=O)(=O)C3)c3ccccc3c2=O)c1C (stereo not drawn)	?	?	?	-0.9	5.17µM*	13.4%
CC(=O)c1ccc(Nc2nc(C(N)COCc3ccccc3)cs2)cc1 (stereo not drawn)	/	/	?	-23.1	23.1µM*	/
CCn1c(=O)c2sccc2n2c(CCCC(=O)NCc3cccnc3)nnc12	1.5%	8.1%	0.5%	-13.6	19.9%	5.6%
Cc1ccc(CCNC(=O)c2ccc(CSCc3ccc(C)cc3)o2)cc1	/	/	?	/	?	1.5%
CCOc1ccc(C2/C(=C(\O)c3ccc4c(c3)OCCO4)C(=O)C(=O)N2CCN2CCOCC2)cc1OC (stereo not drawn)	-2.5%	-3.9%	21.1%	8.0	2.5%	0.4%
COc1cccc(-c2nc3c(c(SCC(=O)Nc4cccc(C)c4C)n2)Cc2c(CO)cnc(C)c2O3)c1	/	/	-6.7%	/	-19.3%	/
COCCn1cc(C(=O)N2CCN(C)CC2)c2c3ccccc3n(C)c2c1=O	4.2%	2.6%	?	-10.8	-4.4%	-0.6%
COc1ccc(NS(=O)(=O)c2ccc(NC(=S)NC(=O)/C=C/c3ccccc3)cc2)nn1	-2.0%	17.6%	16.4µM*	-61.5*	11.6µM*	?
CC(=O)c1cccc(NC(=O)CNC(=O)c2sc3ccccc3c2Cl)c1	?	?	?	-20.7	?	0.4%
CCOC(=O)N1CCN(C(=O)c2ccc(NS(=O)(=O)c3ccc(C)cc3)cc2)CC1	-2.9%	0.3%	13µM*	0.0	18.4µM*	-1.2%
CC(=O)c1sc(=S)n(-c2ccc(Cl)cc2)c1C	?	15.2%	?	20.2	18.4µM*	1.7%
CC(C)NC(=O)CN1CCN(C(c2cc3ccccc3o2)c2nnnn2C(C)(C)C)CC1 (stereo not drawn)	/	/	-15.7%	16.2	-15.1%	/
SMILES	SW480 rereplic	MCF10A rerep	TDP1 cell noCPT	IL-1B inflam inh	DT40 TDP1 CPT	BCR signal inh
COc1ccccc1OCCCOc1ccc(/C=C2\SC(=O)NC2=O)cc1OC	-4.0%	?	13µM*	-6.3	16.4µM*	?
Cc1cc(-c2ccccc2)nc(Cl)c1C#N	-3.4%	0.8%	1.9%	49.3	2.4%	-0.7%
O=C(O)/C=C/c1ccc(-n2ccnc2)cc1	0.3%	-0.1%	12.6%	19.3	13.9%	-17.7%
CN(Cc1ccccc1)C(=O)c1[nH]cnc1C(=O)N[C@@H](CCCCNC(=O)OC(C)(C)C)C(=O)OC(C)(C)C	1.0%	28.7%	?	?	16.4µM*	?
O=C1C=CC(=O)N1c1ccc(Nc2ccccc2)cc1	?	?	5.8µM*	-29.6	5.8µM*	/
COc1ccccc1S(=O)(=O)Nc1cc(C)nn1-c1ccc(C)cc1	4.4%	-4.6%	-2.5%	38.8	9.7%	3.9%
COCCNC(=O)CSc1cn(CC(=O)N2CCCCCC2)c2ccccc12	/	/	0.517µM*	/	?	/
CC1=C(C(=O)OC2CCCCC2)C(c2ccc(N(C)C)cc2)NC(=O)N1 (stereo not drawn)	-17.2%	3.1%	?	?	?	-0.6%
Cc1cc(N=Cc2c(O)n(-c3cccc(C(F)(F)F)c3)c(=O)c3ccccc23)no1	-5.7%	-4.3%	23.1µM*	21.8	18.4µM*	0.0%
NS(=O)(=O)c1ccc(NNC(=O)c2ccccc2)cc1	-3.1%	17.7%	-2.4%	10.7	0.7%	4.7%
CCc1ccc(NC(=O)c2cc(-c3ccc4c(c3)OCO4)on2)cc1	-3.5%	12.8%	-10.4%	-14.4	-21.1%	-17.3%
Cc1ccc(NC(=O)CSc2nc3c(c(=O)[nH]2)CN(Cc2ccc(F)cc2)CC3)cc1C	-3.3%	?	?	-0.5	?	10.7%

High-throughput results as filed in PubChem.
